ZTA DNA inh = blocks Epstein-Barr virus ZTA, an EBNA-1 counter-screen | P03206 | ZTA-DNA binding, fluorescence polarization | inhibition, % at 11 µM | actives 0.15% (n = 320,000) | AID 2234; in the data active = inhibition above about 33%
Target sequence (P03206 whole entry, looked up): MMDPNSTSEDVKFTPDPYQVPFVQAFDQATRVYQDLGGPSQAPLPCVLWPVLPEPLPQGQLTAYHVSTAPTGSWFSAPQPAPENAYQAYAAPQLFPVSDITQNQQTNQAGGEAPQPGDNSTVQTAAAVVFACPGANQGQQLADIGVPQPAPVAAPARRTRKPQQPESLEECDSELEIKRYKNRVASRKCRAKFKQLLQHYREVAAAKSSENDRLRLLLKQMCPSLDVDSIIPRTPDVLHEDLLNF
EBNA-1 inh = blocks EBNA-1 binding to DNA. EBNA-1 DNA binding, fluorescence polarization. inhibition, % at 14.8 µM. actives 0.34% (n = 300,000). AID 1950; in the data active = inhibition above about 28%
dFosB act-1 = mouse delta FosB homodimer activation | P13346 | purified delta FosB, TAMRA-CDK5 oligo fluorescence polarization; percent of positive-control signal above neutral wells | activation, % at 25 µM | actives 0.99% (n = 340,000) | AID 493131;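 active = mean activation above about 17%, with every replicate also reaching it, limit read from the data, passing the limit was not always enough; inconclusive = only one of the two conditions met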
Target sequence (P13346 whole entry, looked up): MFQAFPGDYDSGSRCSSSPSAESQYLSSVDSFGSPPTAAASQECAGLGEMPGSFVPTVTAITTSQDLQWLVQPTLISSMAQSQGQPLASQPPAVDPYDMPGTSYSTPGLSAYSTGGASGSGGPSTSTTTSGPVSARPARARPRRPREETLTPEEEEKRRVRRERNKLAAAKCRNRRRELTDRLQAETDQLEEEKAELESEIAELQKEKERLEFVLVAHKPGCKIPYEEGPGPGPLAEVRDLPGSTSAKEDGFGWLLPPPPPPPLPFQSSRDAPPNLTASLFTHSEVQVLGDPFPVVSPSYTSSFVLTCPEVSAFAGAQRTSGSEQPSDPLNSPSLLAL
NALP1 inh = inhibitors of NALP1 inflammasome in yeast | S. cerevisiae NALP1/ASC/caspase-1 growth, X-gal OD620, 72 h | inhibition, % at 10 µM | actives 0.61% (n = 280,000); in the data active = inhibition mostly above about 24%, no sharp cut-off; inactive = mostly below about 32%
NALP3 yeast inh = blocks the NALP3 inflammasome reconstituted in yeast; Yeast reconstituted NLRP3/ASC/caspase-1, beta-gal luminescence, 24 h; inhibition, % at 10 µM; actives 0.39% (n = 330,000); AID 2825;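 active = inhibition of 50% or more; inactive = inhibition below 50%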;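 also: plate controls were induced DMSO wells for no effect and uninduced yeast grown without galactose for full effect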
PolyA inhibitor = yeast polyadenylation inhibition | S. cerevisiae SKY197-pL101 polyadenylation reporter, beta-gal luminescence; efflux-impaired pdr1/pdr3 knockout yeast; score 100 = 6 SD above DMSO | activity score, % at 12 µM | actives 0.02% (n = 300,000);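 active = lowest replicate activity score at least 50, where 100 means six control SD above control mean; inconclusive = lowest score under 50 but half or more replicates reach 50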;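 also: yeast exposed to compound for 9 h at 30 °C; higher score means more reporter readthrough which indicates perturbed polyadenylation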
EBNA-1 confirm = EBNA-1 (EBV) inhibition, confirmation; shares compounds with EBNA-1 inh; Recombinant EBNA-1 DBD, Cy5-DNA fluorescence polarization; inhibition, % at 14.8 µM; actives 35% (n = 830); AID 2292;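 active = mean inhibition across replicates above a set limit taken from the earlier primary screen, cut at about 28% in these data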;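 also: plate controls were EBNA-1 protein with DMSO for no effect and wells lacking EBNA-1 for full effect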
ZTA DNA inh trip = counter-screen for EBNA-1 inhibitors: Epstein-Barr virus ZTA inhibitors, triplicate; shares compounds with EBNA-1 inh; Zta-ZRE DNA binding, Cy5 fluorescence polarization; inhibition, % at 11.1 µM; 830 tested, under 10 active;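 active = mean inhibition over triplicates above a set limit taken from the primary EBNA-1 screen, cut at about 37% in these data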;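 also: purified full length Zta protein with Cy5 labeled ZRE DNA probe; 0% = Zta with DMSO and 100% = wells lacking Zta protein; inhibitors lower polarization by freeing the labeled DNA probe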
Zta DNA confirm = EBV ZTA DNA binding inhibition, confirmation | shares compounds with ZTA DNA inh | Zta-ZRE DNA binding, fluorescence polarization | inhibition, % at 11.1 µM | actives 30% (n = 320);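 active = mean inhibition across triplicate runs above the hit threshold derived for the original primary screen, cut at about 33% in these data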;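 also: 0% = Zta with DMSO and 100% = wells lacking Zta protein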
EBNA-1 counter = EBNA-1 DNA binding inhibition, counter-screen for ZTA; shares compounds with ZTA DNA inh; fluorescence polarization; inhibition, % at 14.8 µM; 320 tested, under 10 active; AID 2362; call rule not given here
dFosB act-2 = activators of mouse delta FosB homodimer DNA binding. shares compounds with dFosB act-1. purified delta FosB, TAMRA-CDK5 oligo fluorescence polarization; normalised: neutral wells 0, positive control 100. activation, % at 24.9 µM. 2,400 tested, under 10 active. AID 588690;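 active = highest replicate activation at or above 34% and every replicate reaching that threshold; inconclusive = meets only one of the two criteria; inactive = meets neither criterion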;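 also: higher polarization means more probe DNA bound by delta FosB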
* hit, by the source's call; ? = inconclusive; / = not tested or not shown. The list is not random: actives were taken first. Their share in the collection is about 2.2%.

SMILES | ZTA DNA inh | EBNA-1 inh | dFosB act-1 | NALP1 inh | NALP3 yeast inh | PolyA inhibitor | EBNA-1 confirm | ZTA DNA inh trip | dFosB act-2 | others
Cc1ccc(NC(=O)Cn2c(=O)n(CCCC(=O)NCc3ccco3)c(=O)c3ccccc32)cc1 | -5 | 38* | 32* | 6 | 8 | -8 | 45* | -7 | -3
O=C(Nc1ccc2oc(-c3cccnc3)nc2c1)c1ccc2c(c1)OCCO2 | 4 | 41* | 33* | 4 | -7 | 2 | 0 | 13 | 2
O=C(CN1C(=O)S/C(=C\C=C\c2ccccc2)C1=O)Nc1ccc(O)cc1 | -18 | 52* | 61* | 27 | 12 | 6 | 7 | -2 | 8
COc1ccc(C(=O)Cc2cc3ccccc3oc2=O)cc1 | 0 | -3 | 3 | -1 | 13 | 0 | / | / | /
O=C(CN1C(=O)NC(CCc2ccccc2)C1=O)Nc1ccc(F)c(F)c1F (centres undefined) | / | / | 5 | / | 0 | / | / | / | /
O=C(Cn1cnc2ccccc2c1=O)c1cccs1 | 0 | -1 | 2 | -2 | 0 | 9 | / | / | /
Cc1cc(C)cc(OCCn2nnc3ccccc32)c1 | -5 | 2 | -8 | 2 | 19 | ? | / | / | /
O=C(CN1C(=O)NC2(CCCC2)C1=O)OCCOc1ccc(Br)cc1 | -18 | 0 | -12 | / | 13 | 0 | / | / | /
CC(C)Sc1nc2c(cnn2-c2ccccc2)c(=O)[nH]1 | -7 | 1 | 11 | 24 | 7 | -12 | / | / | /
O=S(=O)(c1cccs1)N1CN(Cc2ccccc2)c2nc3ccccc3nc21 | -2 | 4 | 3 | 2 | 1 | 20 | / | / | /
Cc1sc(NC(=O)CSc2n[nH]c(N)n2)c(C#N)c1C | / | / | -1 | / | / | / | / | / | /
NS(=O)(=O)c1ccc(CCNC(=O)c2cc(-c3ccccn3)nc3ccc(Br)cc23)cc1 | -1 | 43* | 32* | 41* | 20 | -5 | 36* | 3 | -6
CCC(C)Sc1cc(-c2nc3ccc(C)cn3c2NCc2ccccc2)ccc1OC (centres undefined) | 40* | 11 | -9 | / | / | 7 | / | / | / | Zta DNA confirm=93*;EBNA-1 counter=-14
CCC(=O)Nc1ccc(Cl)c(NC(=S)NC(=O)COc2ccc(Cl)cc2)c1 | 1 | 58* | 55* | 15 | 5 | 20 | 8 | 17 | -1
Cc1ccc(S(=O)(=O)N(C)c2ccccc2C(=O)N2CCCC2)cc1 | 155* | -9 | 2 | 15 | 11 | -14 | / | / | / | Zta DNA confirm=-9;EBNA-1 counter=-15
O=C(CCCCCn1c(=S)[nH]c2ccccc2c1=O)NCc1ccc2c(c1)OCO2 | 5 | 32* | 44* | 3 | 3 | 12 | 14 | -3 | 3
Cc1ccc(C)c(NC(=O)Cn2nc(-c3ccccc3)nc2-c2ccccc2)c1 | 11 | 50* | 55* | 8 | 2 | -3 | 24 | -1 | -9
CN(C)c1ccc(N=C/C=C2\N(C)c3ccccc3C2(C)C)cc1 | 163* | 6 | 2 | 17 | 41 | -44 | / | / | / | Zta DNA confirm=2;EBNA-1 counter=-2
C[C@H](NC(=O)N1CCn2c1nc1ccccc12)C(=O)NCc1ccccc1 | 2 | 4 | -8 | 1 | 16 | 34 | / | / | /
CCC(C(=O)O)n1cnc2scc(-c3ccc(C)c(C)c3)c2c1=O (centres undefined) | 117* | 1 | -2 | -1 | 8 | 0 | / | / | / | Zta DNA confirm=6;EBNA-1 counter=13
COc1ccc(-n2nc(C(=O)NCC(=O)NCc3cccc(F)c3)c3ccccc3c2=O)cc1Cl | 22 | 28* | 26* | 28 | 8 | 0 | -7 | 6 | 4
CN(C)CCOc1ccc(-c2c(-c3ccsc3)sc3ccccc23)cc1 | / | / | ? | / | 48 | / | / | / | /
O=C(Cn1nnc(-c2ccccc2NC(=O)c2ccccc2)n1)Nc1ccc2c(c1)OCCO2 | 10 | 61* | 44* | 23 | -9 | -6 | 60* | 4 | 2
CC(=O)n1cc([C@H]2C=C(C(=O)NCc3ccccc3)O[C@@H](OCCCCO)C2)c2ccccc21 | 5 | 0 | -3 | -4 | 4 | 5 | / | / | /
CS(=O)(=O)c1cccc(C(=O)N(CCc2ccccc2)Cc2cccs2)c1 | 2 | -14 | -4 | 15 | 9 | 7 | / | / | /
SMILES | ZTA DNA inh | EBNA-1 inh | dFosB act-1 | NALP1 inh | NALP3 yeast inh | PolyA inhibitor | EBNA-1 confirm | ZTA DNA inh trip | dFosB act-2 | others
O=C(c1cc2ccccn2n1)N1CCCC1 | / | / | / | 10 | / | / | / | / | /
COc1ccccc1NC(=O)C(C)OC(=O)C1CCC(C(C)(C)C)CC1 (centres undefined) | 1 | -9 | 1 | / | 5 | -3 | / | / | /
Cc1cc(NC(=O)c2cccc(S(=O)(=O)N3CCCCC3)c2)no1 | -14 | -5 | 2 | 21 | 14 | 31 | / | / | /
CC(C)C(NC(=O)c1ccc(C(C)(C)C)cc1)C(=O)N1CCCC1 (centres undefined) | 4 | 2 | -2 | 6 | 13 | -9 | / | / | /
Cc1cccc(CCNC(=O)CNS(=O)(=O)c2ccc3nc(C)sc3c2)c1 | -10 | -2 | 2 | 2 | 6 | -15 | / | / | /
CN1CCN(c2ccc(-c3cccc(NC(=O)COc4ccc(Cl)cc4Cl)c3)nn2)CC1 | 18 | 28* | 28* | / | 21 | 6 | 51* | -4 | 1
C=CCn1c(SCC(=O)Nc2ccccc2OC)nc2c([nH]c3ccccc32)c1=O | -6 | 40* | 44* | 16 | 17 | 0 | 5 | 4 | 0
CCOC(=O)c1ccc(S(=O)(=O)N2CCN(C(=O)c3ccccn3)CC2)cc1 | / | / | 0 | / | 12 | / | / | / | /
CSc1ccccc1NC(=O)Cn1nnc(-c2ccc(S(C)(=O)=O)cc2)n1 | -1 | 41* | 30* | 17 | -1 | 4 | 53* | 2 | 6
Cn1c(-c2c(N)n(CCc3ccccc3)c3nc4ccccc4nc23)nc2ccccc21 | -6 | 15 | -9 | 18 | 0 | -21 | / | / | /
O=C(CCn1c(=S)[nH]c2ccccc2c1=O)Nc1cccc(Cl)c1 | 7 | 28* | 47* | 10 | 2 | 9 | 15 | 5 | 3
O=c1[nH]c(-c2ccc3c(c2)OCO3)nc2c1sc(=S)n2-c1ccccc1 | -6 | 1 | -6 | 8 | -6 | -7 | / | / | /
